Compound activity deposited in PubChem by National Center for Advancing Translational Sciences (NCATS).
Hits are enriched below; roughly 12% of the tested compounds scored in any of these assays.
Cycloheximide cs = counter-screen for Shiga toxin inhibitors: cycloheximide protein synthesis inhibition; cell reporter, cycloheximide protein synthesis inhibition counterscreen; max response, %; 300,000 tested, 12% active; AID 2314; in the data active = max response mostly above about 13%, no sharp cut-off; inactive = mostly below about 14%; note: read at 38.3 µM for the half of the compounds with a filed dose; 0% is about no effect
Sm TGR block = inhibitors of Schistosoma mansoni thioredoxin glutathione reductase; Q962Y6; purified TGR, DTNB reduction, TNB absorbance 405 nm; Potency, µM (series often up to 114 µM), inactives show at the top dose activity change, negative = inhibition, usual class: inhibitors; 360,000 tested, 3% active; AID 485364; active = well fitted inhibition curve with a large enough effect; inconclusive = small, poorly fitted or top-dose-only effect; inactive = no such curve, though single readings can be large or run the other way; note: potency is the fitted concentration of half-maximal effect; % is set by controls: 0 for no effect and ±100 for the full control effect; nearly all actives have a fitted effect of over 60% in size
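TGR 20 nM + NADPH 100 uM (dispensed conc.), cpd preinc 15 min RT; start with NADPH (500 uM addition) then DTNB (15 mM addition). Kinetic TNB absorbance, 405 nm filter. Four-parameter Hill fit across titration.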
Shiga inhibitor = blocks Shiga toxin action in Vero cells | Vero cells, Shiga toxin protein synthesis inhibition reporter | inhibition, % at 38.7 µM | 290,000 tested, 9.2% active; in the data active = inhibition mostly above about 28%, no sharp cut-off; inactive = mostly below about 43%; note: 0% is about no effect
FMDV antiviral = foot and mouth disease virus antiviral activity; FMDV antiviral cell-based qHTS; AID 1159524; Potency, µM (series often up to 57.9 µM), for inactives: at the top dose activity change, negative = inhibition, actives largely listed as inhibitors; 410,000 tested, 1.2% active; calls by dose curve; tested in HEK293T cells; note: read-out not given here; potency is the fitted concentration of half-maximal effect; % is set by controls: 0 for no effect and ±100 for the full control effect; nearly all actives have a fitted effect of over 45% in size
An asterisk follows results filed as active; ? = inconclusive; . = no result shown; + = active, no number; [ ] = remark or other dose.

SMILES | Cycloheximide cs | Sm TGR block | Shiga inhibitor | FMDV antiviral
Nc1ncc(-c2ccccc2)c(-c2ccc(O)cc2O)n1 | -4.8 | 0.0% | -7.6 | ?
CCCCNC(=O)NS(=O)(=O)c1ccc(C(=O)O)cc1 | -4.4 | . | -10.2 | .
CCCCN1C(=O)C(=O)N(CC(=O)c2ccc3c(c2)OCO3)C1=O | . | 0.2% | . | -1.0%
O=C(Nc1ccccc1C(F)(F)F)c1ccc(F)c(S(=O)(=O)N2CCc3ccccc3C2)c1 | . | -0.8% | . | -12.6%
O=C(CCCN1C(=O)/C(=C/c2ccc(F)cc2)SC1=S)NCCCn1ccnc1 | 10.4 | -17.2% | -5.2 | 15.5%
Cc1nn(-c2ccc(N3CCCC3)nn2)c(C)c1CCC(=O)N1CCN(c2ccc(F)cc2)CC1 | . | 4.1% | . | 0.0%
COc1ccccc1-c1cc(C(=O)N/N=C/c2cccs2)c2ccccc2n1 | -0.1 | -5.1% | 18.7 | -22.7%
O=C(O)CSc1cc(NS(=O)(=O)c2ccc(Cl)cc2)c2ccccc2c1O | 14.4 | 7.08µM* | 18.2 | ?
COc1ccc(/C=C(/NC(=O)c2ccccc2)c2nc3ccccc3[nH]2)cc1OC | 23.8 | -0.5% | -10.2 | -3.5%
O=C(/C=C/c1ccco1)N1CCN(C/C=C/c2ccccc2)CC1 | 5.3 | 39.8µM* | 8.6 | ?
CC(C)C(=O)Nc1cccc(-c2csc(-c3ccccc3)n2)c1 | 32.3* | 7.8% | 33.5* | 5.3%
Cc1cccc(OCCNc2ccc(C(F)(F)F)cc2[N+](=O)[O-])c1 | 9.3* | -4.2% | -4.9 | 56.1%
COc1c(O)ccc(/C=C(\C#N)c2nc3ccccc3[nH]2)c1[N+](=O)[O-] | 40.5* | -1.1% | 63.9* | -6.6%
CCN(CC)c1ccc(/C=N/NC(=O)c2cccc(S(=O)(=O)N3CCOCC3)c2)cc1 | 1.4 | 5.0% | -8.1 | 14.1µM*
COc1ccc(-c2nc(CCNC(=O)c3c(F)cccc3Cl)cs2)cc1 | . | 11.3% | . | -22.9%
C=CCNC(=S)Nc1ccc(Br)cc1F | 18.9 | -28.5% | 0.6 | 39.7%
CCCn1c(COc2cccc(C)c2)nc2ccccc21 | . | -3.3% | . | -11.8%
Cc1cc(C)c(C#N)c(SCC(=O)c2ccccc2)n1 | 9.4 | 0.0% | -5.8 | -11.3%
COC1(NC(=O)c2ccccc2)C(C)=CC(=O)C=C1C | 8.4 | 25.1µM* | -4.6 | -9.9%
CCCN(CC1CCCO1)C(=O)c1cc(COc2cccc(OC)c2)on1 (configuration not stated) | 14.5* | 0.0% | 26.3 | 19.5%
Cn1nnnc1SCCCNCc1cc(Cl)ccc1OCc1ccc(F)cc1 | . | 4.6% | . | -28.5%
COc1ccc2c(c1)[nH]c1c(=O)n(Cc3ccco3)cnc12 | 13.0* | -13.4% | 39.3 | 37.9%
Cc1oc(-c2ccccc2)nc1CS(=O)CC(=O)N1CCc2ccccc2C1 (configuration not stated) | -2.9 | 3.16µM* | 5.6 | 5.9%
CCOC(=O)c1c(C)[nH]c(C2=NNC(=Nc3ccccc3OC)SC2)c1C | 49.4* | -1.6% | 41.7* | 33.9%
O=c1sc(/C=N/Nc2ccccc2)c(Cl)n1Cc1ccccc1 | 33.1* | 7.94µM* | + | 62.5%
SMILES | Cycloheximide cs | Sm TGR block | Shiga inhibitor | FMDV antiviral
Nc1ncnc2c1ncn2CCN1CCCCC1 | -0.8 | -15.6% | -2.1 | -17.4%
S=C(Nc1cccnc1)N1CCc2ccccc21 | -0.7 | -2.2% | -4.2 | -1.6%
Cc1ccc(SCCC(=O)N2CCN(S(=O)(=O)c3ccccc3)CC2)cc1 | . | -14.5% | . | ?
CCCN1CCN(C(=O)c2noc3c2COc2ccc(C)cc2-3)CC1 | 16.9* | 5.01µM* | 54.1* | -20.7%
CCn1c(SCC(=O)NCCc2ccccc2)nnc1-c1cccs1 | -1.4 | 5.7% | 10.9 | -7.5%
Cc1ccc(CC2C(=O)N(c3cc(C)ccc3C)C(=O)C2C)cc1 (configuration not stated) | -2.2 | 9.9% | -5.0 | -25.8%
Cc1ccc(NC(=O)c2cc(S(=O)(=O)N3CCOCC3)ccc2F)c(C)c1 | 23.5* | -8.0% | 31.9 | 0.0%
Cc1ccc(C)c(N2CCN(C(=O)CCS(=O)(=O)c3cc4c(cc3Cl)NC(=O)CO4)CC2)c1 | . | 3.2% | . | ?
CCc1ccccc1NC(=O)N1CCCc2ccccc21 | 43.5* | -21.7% | 59.2* | 7.0%
CCOC(=O)C1CCCN(S(=O)(=O)c2ccc3[nH]c(=O)ccc3c2)C1 (configuration not stated) | . | 11.9% | . | ?
CN1/C(=C/c2cccc[n+]2C)Sc2ccccc21 | 7.0 | -9.8% | 22.7 | ?
COc1cccc(NC(=O)C(Cc2ccccc2)N2Cc3ccccc3C2=O)c1 (configuration not stated) | . | 0.8% | . | 8.5%
N/C(=N\OC(=O)CCCc1ccccc1)c1ccccc1Cl | 32.7* | 0.3% | 48.1 | 40.2%
O=C(CCCc1ccccc1)NC12CC3CC(CC(C3)C1)C2 | 45.5* | -15.2% | . | 33.5%
Cc1cc(C(=O)C(C)Sc2cccc[n+]2[O-])c(C)n1-c1ccc(Cl)cc1 (configuration not stated) | 10.1* | ? | 9.8 | -7.2%
O=C(Cn1c(=O)n(Cc2nc(-c3ccccc3)no2)c(=O)c2ccccc21)Nc1cccc(Cl)c1 | . | -2.6% | . | ?
CCOC(=O)c1[nH]c(C)c(CCC(=O)NCc2ccc(OCC)cc2)c1C | . | 2.0% | . | -5.9%
CCOC(=O)c1ccc(NC(=O)c2c(NCc3cc(OC)c(OC)cc3OC)sc3c2CCCC3)cc1 | . | -15.8% | . | -22.4%
Cc1cc(F)ccc1S(=O)(=O)Nc1ccc2oc3c(c2c1)CC(C)CC3 (configuration not stated) | . | 8.6% | . | -4.4%
Cn1ccc(NC(=O)CCl)n1 | 29.5* | 14.1µM* | 23.4 | ?
CN(CC(=O)Nc1ccc2c(c1)OCCO2)S(=O)(=O)c1ccc(F)cc1 | 26.6* | 4.6% | 117.3* | 0.0%
Cc1cc(C)cc(NC(=O)N2CCN(C(=O)c3nsc4ccccc34)CC2)c1 | . | -7.3% | . | -22.2%
Nc1cc(C(=O)c2ccccc2)ccc1N1CCOCC1 | 27.5* | 0.6% | 116.8* | -1.7%
